# Assay results reported in the supplement of paper PMC10121225.
# System: hN + hpA co-culture (H1 iNGN2 human neurons + human primary astrocytes)
# Test: presynaptic density (SYNAPSIN1 puncta per MAP2 neurite area), Z-score vs DMSO controls; higher = more presynaptic puncta (synapse-promoting)
# Conditions: 3 µM; 72 h
# 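Note: immunostained co-cultures imaged by high-content microscopy, Z-score per plate against mean and SD of 0.1% DMSO wells, compounds added on differentiation day 18, analysed day 21.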
row,SMILES,presynaptic density (Z-score)
1,CN(Cc1cnc2nc(N)nc(N)c2n1)c1ccc(C(=O)N[C@@H](CCC(=O)O)C(=O)O)cc1 [Methotrexate],-0.494
2,N#CC1(c2ccc(NC(=O)c3cccnc3NCc3ccncc3)cc2)CCCC1 [Apatinib],-1.31
3,O=C(N/N=C/c1ccc(O)c(O)c1)c1cc2ccccc2cc1O,-0.146
4,CCCS(=O)(=O)Nc1ccc(F)c(C(=O)c2c[nH]c3ncc(-c4ccc(Cl)cc4)cc23)c1F,-0.231
5,CCc1c(C(=O)NCCc2ccc(N3CCCCC3)cc2)[nH]c2ccc(Cl)cc12,-0.684
6,CN(c1ncccc1CNc1nc(Nc2ccc3c(c2)CC(=O)N3)ncc1C(F)(F)F)S(C)(=O)=O,-0.85
7,CC(=O)OCC(=O)NCCCOc1cccc(CN2CCCCC2)c1,-0.62
8,CC(C)c1onc(-c2c(Cl)cccc2Cl)c1COc1ccc(/C=C/c2cccc(C(=O)O)c2)c(Cl)c1,-0.576
9,Cc1cnc(-c2cc(N3CCN(C(=O)CCS(C)(=O)=O)CC3)ncc2Cl)c(C)c1,-1.22
10,Cc1nn(-c2ccccc2)c(C)c1C=NN1CCN(Cc2ccccc2)CC1,-0.2
11,Cc1ccc2nc(NC(=O)CSc3nc4c(c(=O)n3-c3ccccc3)SCC4)sc2c1,-0.234
12,Cc1ccc(S(=O)(=O)NC(=O)NN2CC3CCCC3C2)cc1 (centres undefined),0.0878
13,COc1cc(OC)c(/C=C/S(=O)(=O)Cc2ccc(OC)c(NCC(=O)O)c2)c(OC)c1,-3.31
14,CC(=O)c1c(C)c2cnc(Nc3ccc(N4CCNCC4)cn3)nc2n(C2CCCC2)c1=O,-0.609
15,C=CCn1c(=O)c2cnc(Nc3ccc(N4CCN(C)CC4)cc3)nc2n1-c1cccc(C(C)(C)O)n1,1.16
16,O=C(Nc1cc(C(F)(F)F)cc(C(F)(F)F)c1)c1cc(Cl)ccc1O,-3.05
17,CN1CCN(c2nc(C3=C(c4c[nH]c5ccccc45)C(=O)NC3=O)c3ccccc3n2)CC1 [AEB071 (Sotrastaurin)],-0.719
18,O=S(=O)(c1ccccc1)N(CC(F)(F)F)c1ccc(C(O)(C(F)(F)F)C(F)(F)F)cc1,-0.732
19,COc1cc(F)c(F)c(Nc2ccc(I)cc2F)c1NS(=O)(=O)C1(CC(O)CO)CC1 (centres undefined) [Refametinib (RDEA119],0.433
20,COc1cc2c(cc1Cc1cccc(Cl)c1F)c(=O)c(C(=O)O)cn2[C@H](CO)C(C)C [Elvitegravir (GS-9137],0.597

row,SMILES,presynaptic density (Z-score)
1,COc1ccc2[nH]c([S@@+]([O-])Cc3ncc(C)c(OC)c3C)nc2c1 [Esomeprazole Sodium],0.0968
2,Cc1cc(Nc2ncc(Cl)c(Nc3ccccc3S(=O)(=O)C(C)C)n2)c(OC(C)C)cc1C1CCNCC1,0.147
3,Cc1cn(-c2cc(NC(=O)c3ccc(C)c(Nc4nccc(-c5cccnc5)n4)c3)cc(C(F)(F)F)c2)cn1 [Nilotinib (AMN 107 or Tasigna)],-1.02
4,C[C@H](N[C@@H](CCc1ccccc1)C(=O)O)C(=O)N1CCC[C@H]1C(=O)O,-0.963
5,CC1COCCN1c1cc(C2(S(C)(=O)=O)CC2)nc(-c2cccc3[nH]ccc23)n1 (centres undefined),0.445
6,COc1cc2c(cc1OC)CN(CCc1ccc(NC(=O)c3cc(OC)c(OC)cc3NC(=O)c3cnc4ccccc4c3)cc1)CC2 [Tariquidar],-0.47
7,O=C1c2ccccc2-c2n[nH]c3cccc1c23 [Anthra[1-9-cd]pyrazol-6(2H)-one],0.183
8,O=S(=O)(NCCNCC=Cc1ccc(Br)cc1)c1cccc2cnccc12,-0.0684
9,"NC(=O)C1CCCc2c1[nH]c1ccc(Cl)cc21 (centres undefined) [6-Chloro-2,3,4,9-tetrahydro-1H-carbazole-1-carboxamide]",0.159
10,Oc1cc(O)cc(/C=C/c2ccc(O)c(O)c2)c1 [Piceatannol],-0.0151
11,Cc1noc(-c2ccc(CSCCC(=O)O)cc2)c1NC(=O)OC(C)c1ccccc1Cl (centres undefined),0.975
12,C=CC(=O)Nc1cccc(Oc2nc(Nc3ccc(N4CCN(C)CC4)cc3OC)ncc2Cl)c1,-0.275
13,COc1nc(C)cnc1NS(=O)(=O)c1cccnc1-c1ccc(-c2nnco2)cc1 [Zibotentan (ZD4054)],-1.1
14,CNC(=O)c1ccc(N2C(=S)N(c3ccc(C#N)c(C(F)(F)F)c3)C(=O)C2(C)C)cc1F [Enzalutamide (MDV3100)],0.664
15,C[S+]([O-])c1ccc(-c2nc(-c3ccc(F)cc3)c(-c3ccncc3)[nH]2)cc1 (centres undefined),-1.11
16,COc1ccc(CNCc2cccc3ccccc23)cc1,-1.02
17,O=C(Nc1ccccc1)N1CCN(c2nc(-c3ccccc3)ns2)CC1,-0.242
18,COc1cc(OC)c(NC(=O)Nc2cc(C)on2)cc1Cl,-0.694
19,NC(=O)N1c2ccccc2CC(=O)c2ccccc21,0.372
